# Screens deposited in PubChem by National Center for Advancing Translational Sciences (NCATS).
# In the library only some 11% were active in any assay of this set; here they are far more common.
# HPGD inh = qHTS Assay for Inhibitors of HPGD (15-Hydroxyprostaglandin Dehydrogenase); actives 4.3% (n = 150,000); AID 894, 2007; 15-hydroxyprostaglandin dehydrogenase [NAD(+)] (Homo sapiens), P15428; purified HPGD, NADH fluorescence kinetic, PGE2 substrate; Potency, µM, inactives show at the highest dose activity change, negative = inhibition, hits mostly inhibitors; note: potency is the fitted concentration of half-maximal effect
# Target sequence (P15428 whole entry, looked up): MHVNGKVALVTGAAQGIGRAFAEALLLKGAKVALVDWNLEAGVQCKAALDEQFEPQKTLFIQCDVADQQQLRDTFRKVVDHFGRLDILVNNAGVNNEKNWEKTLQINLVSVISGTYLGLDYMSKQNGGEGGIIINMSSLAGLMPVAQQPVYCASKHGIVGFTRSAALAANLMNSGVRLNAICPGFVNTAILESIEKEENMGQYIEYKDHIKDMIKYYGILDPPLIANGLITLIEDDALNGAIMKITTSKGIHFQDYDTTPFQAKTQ
#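 NADH formation kinetics: reaction with 30 uM PGE2 and 1 mM NAD+ (final), 20 nM enzyme, Tris-HCl pH 8 with Tween 20, after 15 min compound preincubation at room temperature. Fluorescence change, last versus first of five reads.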
# IMPase Li inh = qHTS Assay for Identifying the Cell-Membrane Permeable IMPase Inhibitors: Potentiation with Lithium | Potency, µM (highest dose often 59.4 µM), without a hit: at the top dose activity, negative = IMPase inhibition, usual class: inhibitors | CHO-M1 cells, IP1 TR-FRET (IP-One), carbachol + lithium | actives 0.35% (n = 210,000); active = well fitted inhibition curve with a large enough effect; inconclusive = small, poorly fitted or top-dose-only effect; inactive = no such curve, though single readings can be large or run the other way;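 note: IP1 builds up when IMPase is blocked and the TR-FRET signal falls; potency is the fitted concentration of half-maximal effect; plate controls were basal vehicle for no effect and high inhibitor control for full effect; nearly all actives have a fitted effect of over 50% in size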
#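 Lithium-sensitised IP1 accumulation assay; M1-expressing CHO cells treated 30 min at 37C with compound. Competitive antibody detection by time-resolved FRET followed a 10 min room-temperature lysis step.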
# PNC assembly inh = High Content Assay for Compounds that inhibit the Assembly of the Perinucleolar Compartment. actives 3.1% (n = 140,000). activity change (PNC), negative = inhibition, % at 10 µM. PC3M PTB-GFP, PNC prevalence imaging, 16 h; stronger effect = lower value;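 active = readout at or below -70, meaning at least 70% loss of cells showing the perinucleolar compartment, a nuclear body marking cancer cells; inconclusive = readout between -30 and a set limit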;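 note: plate controls were DMSO wells for no effect and camptothecin positive control wells for full effect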
#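 Compounds are pinned in duplicate onto adhered PC3M cells stably expressing GFP-tagged PTB and incubated 16 h at 37 C. Cells are then fixed, nuclei stained with Hoechst, and PNC-positive cells counted.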
# ALDH1A1 inh = qHTS Assay for Inhibitors of Aldehyde Dehydrogenase 1 (ALDH1A1); Aldehyde dehydrogenase 1A1 (Homo sapiens), P00352; Purified ALDH1A1, NADH fluorescence, propionaldehyde substrate; Potency, µM (top dose mostly 75.3 µM), without a hit: at the highest dose activity, negative = inhibition, most hits filed as inhibitors; actives 7.3% (n = 220,000);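 note: potency is the fitted concentration of half-maximal effect; plate controls were no enzyme wells and a reference inhibitor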
# IMPase cell inh = qHTS Assay for Identifying the Cell-Membrane Permeable IMPase Inhibitors. inhibition (IP1 accumulation), % at 46.1 µM. CHO-M1 cells, IP1 accumulation, HTRF TR-FRET ratio. Inositol monophosphatase 1 (Rattus norvegicus), P97697. 120,000 tested, under 10 active; active = well fitted curve in the direction sought with a large enough effect in the signal ratio, not every such curve was filed as active; inconclusive = small, poorly fitted or top-dose-only effect, or a change in a side signal; inactive = no such curve, though single readings can be large or run the other way; the % refers to the signal ratio;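 note: cells stimulated with carbachol in lithium chloride buffer; plate controls were DMSO basal wells for no effect and reference inhibitor wells for full effect; higher means more IMPase inhibition seen as more IP1 and lower FRET ratio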
# Target sequence (P97697 whole entry, looked up): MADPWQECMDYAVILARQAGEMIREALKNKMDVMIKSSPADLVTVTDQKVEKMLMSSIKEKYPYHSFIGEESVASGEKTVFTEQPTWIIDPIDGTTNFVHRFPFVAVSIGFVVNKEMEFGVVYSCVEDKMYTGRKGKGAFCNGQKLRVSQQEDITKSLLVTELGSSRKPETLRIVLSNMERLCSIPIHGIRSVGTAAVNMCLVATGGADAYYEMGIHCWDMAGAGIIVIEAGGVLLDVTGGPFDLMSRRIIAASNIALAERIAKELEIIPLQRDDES
#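 CHO-M1 cells (CHO stably expressing M1 receptor), compound up to 46 uM final, stimulated with carbachol (50 uM as added) in buffer with 50mM LiCl, pH 7.4, 30 min at 37C. Cytosolic IP1 read by TR-FRET; AC50 from Hill fits.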
# * = called active by the depositor; u = inconclusive; x = no result given; [ ] = dose if it differs, or a comment. Unless noted, calls come from the whole dose curve; as a rule, active = well fitted inhibition curve with a large enough effect (not every such curve was filed as active); inconclusive = small, poorly fitted or top-dose-only effect, or another doubt; inactive = no such curve, though single readings can be large or run the other way. Unless noted, % is set by controls: 0 for no effect and ±100 for the full control effect.
SMILES,HPGD inh,IMPase Li inh,PNC assembly inh,ALDH1A1 inh,IMPase cell inh
Cn1c(-c2ccccc2)cnc1SCc1nc2ccccc2c(=O)[nH]1,-21%,33%,-3,32µM*,-8
Cc1snc(SCC(=O)c2ccc([N+](=O)[O-])cc2)c1C#N,x,14%,x,2.8µM*,x
COc1ccc(C(C)=O)cc1COC(=O)CNC(=O)c1cc(C)cc(C)c1,-13%,5%,u,7.9µM*,8
CC/C=C\C/C=C\C/C=C\C/C=C\C/C=C\CCCCCC(=O)O,-8%,-9%,x,-11%,x
CCc1ccc(CC(=S)N2CCOCC2)cc1,x,6%,x,-6%,x
CCc1cccc(CC)c1NC(=O)Cn1nnc2sc3c(c2c1=O)CCCC3,x,x,x,x,-6
Cc1ccc(S(=O)(=O)C(C#N)c2nc3ccccc3nc2N2CC(C)OC(C)C2)cc1C (configuration not stated),2%,4%[38.3 µM],-139*,-12%,0
Cc1ccc(OCC(=O)Nc2ccccc2Sc2ccccc2)c([N+](=O)[O-])n1,-1%,10%,-107*,1%,x
CC(OC(=O)c1snc(C(=O)NC2CCCCC2)c1N)C(=O)NC1CCCCC1 (configuration not stated),u,u,-25,u,u
CCCCOC(=O)c1cccc(NC(=O)c2cc3ccccc3o2)c1,x,x,x,x,1
O=C(Cn1cc2c(n1)CCCC2)Nc1ccccc1Br,u,14%[38.3 µM],u,2%,6
O=P(O)(O)CP(=O)(O)O,-6%,-9%[38.3 µM],-100*,4%,-1
Cc1ccc(S(=O)(=O)CCN2CCN(c3ccccn3)CC2)cc1,x,x,x,13µM*,x
COC(=O)c1cc(COc2ccc3c(c2)oc(=O)c2ccccc23)c(C)o1,-19%,-8%[38.3 µM],-17,u,0
Cc1cc(C)c(-c2c(O)c3cccc4c3n(c2=O)CCC4)c(C)c1,u,-4%,-100*,-1%,0
Cn1c(C(=O)Nc2ccc3c(c2)OCO3)cc2c(=O)n(C)c3ccccc3c21,u,6%[38.3 µM],u,u,0
Cc1nc(NC(=O)C2CC3CCCC(C2)C3=O)sc1C (configuration not stated),-7%,15%[38.3 µM],-122*,u,3
O=C(NCc1cccnc1)c1cccnc1-c1nc2ccccc2s1,-18%,10%[38.3 µM],64,20µM*,-4
C=CCn1c2ccccc2c2nnc(SCc3ccc4nonc4c3)nc21,-30%,14%[38.3 µM],u,u,8
CC1(C)CC(=O)c2c(nn(-c3ccccc3)c2-c2ccncc2)C1,-11%,-5%,-25,14µM*,7
O=C(CSc1nc2ccccc2s1)N1c2ccccc2Sc2ccc(Cl)cc21,-5%,3%[38.3 µM],u,u,-15
COc1ccc(/C=N/NC(=O)C(C)Sc2ccccn2)cc1[N+](=O)[O-] (configuration not stated),x,4%,x,-9%,x
CCN1CCN(CCCOc2ccccc2-c2ccccc2)CC1,x,9%,x,11µM*,x
O=C(CSc1ncn(-c2ccccc2)n1)Nc1nc2c(s1)CCCC2,u,31%[38.3 µM],-22,28µM*,6
CCOC(=O)/C(C#N)=C/c1cc(C)n(-c2ccc(Br)cc2)c1C,-8%,17%[38.3 µM],29,3%,1
SMILES,HPGD inh,IMPase Li inh,PNC assembly inh,ALDH1A1 inh,IMPase cell inh
O=c1c(-c2ccc(F)cc2)nc2cncnc2n1C1CC1,-18%,8%,x,-23%,x
COC(=O)c1csc(C(=O)c2c[nH]c3ccccc23)n1,-13%,-1%,x,-2%,x
COCc1cc(C)nc2sc(C(=O)OC)c(N)c12,-11%,3%[38.3 µM],29,-9%,1
CCN(CC)c1ccc(CNC23CN4CN(CN(C4)C2)C3)cc1,-12%,34%[38.3 µM],29,5µM*,0
O=C(CN1CCC(O)(c2ccc3c(c2)OCO3)CC1)OC1CCCCC1,6%,-9%[38.3 µM],-84*,3%,-8
CC(C)C(NC(=O)CN(c1cccc(F)c1)S(C)(=O)=O)C(C)C,-2%,1%,16,35µM*,5
CCOC(=O)C1=C(c2ccccc2)NC(SCC(=O)NC2CCCCC2)=C(C#N)C1c1ccco1 (configuration not stated),-28%,-4%[38.3 µM],30,18µM*,4
COC(=O)CN1C(=O)C2(C(C#N)=C(N)Oc3cc(C)oc(=O)c32)c2ccccc21 (configuration not stated),-16%,-19%[38.3 µM],-28,6.3µM*,-1
Cc1ccc(NNC(=O)c2c(C)noc2C)cc1Cl,x,x,x,28µM*,x
c1ccc(-c2ccccn2)nc1,-11%,-2%,3,3%,-2
COc1ccc(-n2c(CN3CCN(Cc4ccccc4)CC3)nc3ccc([N+](=O)[O-])cc3c2=O)c(OC)c1,x,8%,x,20µM*,x
CSc1nc2c(c(=O)[nH]1)CCCC2,-16%,25%[38.3 µM],-5,8%,5
O=S(=O)(N/N=C\C=C\c1ccccc1)c1ccc(Cl)cc1,-24%,6%[38.3 µM],14,3%,-8
O=C(NCCCCNC(=O)c1ccco1)c1ccco1,-6%,-4%[38.3 µM],6,2%,-2
COCC(C)n1c(SCC(=O)NNC(=O)c2ccc(F)cc2)nc2ccccc2c1=O (configuration not stated),-5%,4%,-94*,7%,11
O=C1c2ccccc2S(=O)(=O)N1CCOc1ccc(F)cc1,u,5%[38.3 µM],-15,-13%,0
CCOc1ccc(C(=O)N/N=C/c2cc([N+](=O)[O-])cs2)cc1,x,4%,x,-3%,x
O=C(OCCOc1ccccc1)c1n[nH]c2ccccc12,x,x,x,11%,x
CSc1nnc(-c2ccccc2Cl)o1,32µM*,17%[38.3 µM],55,6%,6
CCN1CCN(C(=O)NC(c2ccc(C)c(F)c2)C(Cl)Cl)CC1 (configuration not stated),x,19%,x,u,x
CCOc1ncccc1C(=O)NCc1ccc(C)cc1,16µM*,6%,u,0%,8
O=C1/C(=C/c2ccco2)Cc2ccccc21,u,6%,-29,u,x
O=c1cc(-c2ccc(O)c(O)c2)oc2ccccc12,7.1µM*,53%,x,25µM*,x
Cc1ccc(Oc2nc(CN3CCOCC3)nc3sc4c(c23)CCC(C)C4)cc1 (configuration not stated),-10%,25%,-8,u,-2
CC(C)Cc1nnc(NC(=O)CSc2nc(-c3ccccc3)cc(=O)[nH]2)s1,x,3%,x,3%,x
CCC(=O)Nc1ccc2nc(SCC(=O)N3CCCC3)sc2c1,16µM*,0%[38.3 µM],-1,u,-17
C[C@@H](NC(=O)c1nc[nH]c1C(=O)N[C@@H](Cc1ccccc1)C(=O)OC(C)(C)C)c1ccccc1,x,12%,x,1%,x
O=C(NC(=S)N1CCN(c2ccccn2)CC1)c1ccco1,x,8%,x,11µM*,x
O=C(CCN1CCCCC1)c1ccc2c(c1)OCCO2,-15%,9%[38.3 µM],u,0.1µM*,6
O=C(CN1CCCc2ccccc21)Nc1ccccc1[N+](=O)[O-],x,29%,x,-10%,x
